Shown are actives, neighbours in structure and some others; about 3.1% of the full set was active somewhere.
mTORC1 inh = inhibitors of mTORC1 signaling in Tsc2-/- p53-/- MEF cells; Tsc2-/- p53-/- MEF, phospho-rpS6 immunofluorescence/PI, 24 h; Potency, µM (titrated, usually from 38.3 µM), hits mostly inhibitors; actives 0.78% (n = 44,000); note: nearly all actives have a fitted effect of over 50% in size
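Immunofluorescence of rpS6 phosphorylation in Tsc2-/-, p53-/- MEFs after 24 h compound exposure, normalized to propidium iodide signal. Activity is expressed as % positive cells, thresholded with 7.5 nM rapamycin.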
p53null 32C tox = p53 null cell cytotoxicity, permissive temperature; H1299-neo p53 null cells, ATP luminescence, 24 h, 32C; Potency, µM (series often up to 46.1 µM), hits mostly cytotoxic; actives 0.62% (n = 55,000); AID 903; note: nearly all actives have a fitted effect of over 55% in size
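ATP-content luminescence in p53-null H1299-neo cells after 24 h compound exposure (up to 46 uM) at 32C permissive temperature; 0% and 100% killing set by DMSO and 100 uM tamoxifen; Hill-equation AC50.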
SKOV3 invasion = ovarian cancer metastasis inhibition, 3D TME model; SKOV3ip1-GFP adhesion/invasion on 3D omental model, fluorescence; AID 1963576; actives 0.1% (n = 46,000); Potency, µM (highest dose often 45.8 µM), actives largely listed as inhibitors; note: nearly all actives have a fitted effect of over 65% in size
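Primary human omental fibroblast/mesothelial 3D culture pre-formed 48 h. SKOV3ip1-GFP cells added with compounds (0.36-46 umol/L), incubated 2 h RT/16 h 37 C, fixed; GFP cells quantified at 488/509 nm.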
PMP22 txn = PMP22 gene transcription modulation | S16 Pmp22-F2sN Schwann cells, FLuc/NLuc coincidence luminescence, 24 h | Potency, µM (highest dose often 57.5 µM), actives largely listed as inhibitors | AID 1508649 | actives 2% (n = 43,000); active = clear falling dose curves in both reporters; inconclusive = both reporters move, but less clearly or upward; inactive = either reporter flat; the % is the NLuc reporter signal
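Luminescent read-out of sequential FLuc and NLuc signals from a reporter embedded in the Pmp22 3' UTR of S16 Schwann cells, taken after 24 h compound exposure at 37C; compounds reducing both signals score as inhibitors of expression.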
p53null 39C tox = kills p53 null cells at the nonpermissive temperature | Potency, µM (titrated, usually from 46.1 µM), most hits filed as cytotoxic | H1299 p53-null (neo) cells, 39C, ATPlite viability, 24 h | actives 0.97% (n = 55,000) | AID 904; note: nearly all actives have a fitted effect of over 50% in size
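ATP-luminescence viability readout (ATPlite, 20 min RT) after 24 hr compound treatment at 39C of H1299-neo or H1299-p53A138V cells; titration up to 46 uM; normalized to DMSO and 100 uM tamoxifen; Hill-fit AC50.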
S16 F2sN tox = cytotoxicity in S16 Pmp22-F2sN Schwann cells | Potency, µM (titrated, usually from 57.5 µM), usual class: cytotoxic | S16 Pmp22-F2sN Schwann cells viability, CellTiter-Glo, 24 h | actives 0.48% (n = 43,000); note: nearly all actives have a fitted effect of over 65% in size
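CellTiter-Glo counter-screen, qHTS, 1536-well. Cells: S16(c9) Pmp22-F2sN, 500-1,000/well in DMEM + 10% FBS. Cpd 23 nL pin transfer, 24 h, 37C/5% CO2. Read: luminescence, CCD imager.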
NLuc sat counter = counter-screen for PMP22 expression modulators: NanoLuc inhibition, saturating substrate. actives 4% (n = 690). shares compounds with PMP22 txn. Secreted NLuc enzyme (filtered S16 cell medium), Nano-Glo luminescence. Potency, µM (doses to about 57.5 µM), usual class: inhibitors
NLuc Km ctr = NanoLuc inhibition at Km substrate, PMP22 artifact check; Potency, µM (doses to about 57.5 µM), hits mostly inhibitors; shares compounds with PMP22 txn; secreted NLuc enzyme, coelenterazine luminescence, Km conditions; actives 5% (n = 690)
FLuc ctr PMP22 = firefly luciferase enzyme inhibition artifact for PMP22 screen; shares compounds with PMP22 txn; purified P. pyralis FLuc, luminescence, 10 min; Potency, µM (series often up to 57.5 µM), actives largely listed as inhibitors; 690 tested, under 10 active
Target sequence (P08659 whole entry, looked up): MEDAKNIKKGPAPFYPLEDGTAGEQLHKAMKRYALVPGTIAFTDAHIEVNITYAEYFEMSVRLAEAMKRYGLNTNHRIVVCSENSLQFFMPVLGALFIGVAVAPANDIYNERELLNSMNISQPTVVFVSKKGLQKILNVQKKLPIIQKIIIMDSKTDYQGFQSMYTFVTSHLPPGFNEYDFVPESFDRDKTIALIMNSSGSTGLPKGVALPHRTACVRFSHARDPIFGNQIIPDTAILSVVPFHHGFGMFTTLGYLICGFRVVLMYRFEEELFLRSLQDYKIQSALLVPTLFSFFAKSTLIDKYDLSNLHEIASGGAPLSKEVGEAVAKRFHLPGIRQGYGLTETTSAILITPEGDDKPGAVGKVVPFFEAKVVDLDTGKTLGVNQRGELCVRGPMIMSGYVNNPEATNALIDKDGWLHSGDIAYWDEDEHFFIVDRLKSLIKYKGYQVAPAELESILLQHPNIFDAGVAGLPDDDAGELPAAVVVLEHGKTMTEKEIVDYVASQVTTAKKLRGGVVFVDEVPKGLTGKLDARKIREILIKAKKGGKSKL
S16 viab conf = confirmation of cytotoxicity in S16 Pmp22-F2sN Schwann cells (luciferase reporters placed in the Pmp22 gene); shares compounds with PMP22 txn; S16 Schwann cells viability, CellTiter-Glo ATP luminescence, 24 h; Potency, µM (highest dose often 57.5 µM), most hits filed as cytotoxic; actives 7% (n = 690); AID 1508641
PMP22 txn conf = PMP22 transcription modulation, confirmatory. S16 Schwann cells Pmp22-F2sN, dual luciferase, 24 h. AID 1508646. Potency, µM (top dose mostly 57.5 µM), hits mostly inhibitors. shares compounds with PMP22 txn. actives 22% (n = 690); active = clear falling dose curves in both reporters; inconclusive = both reporters move, but less clearly or upward; inactive = either reporter flat; the % is the FLuc reporter signal
PMP22 HiBiT cnf = confirmation of modulators of rat PMP22 protein expression | Potency, µM (highest dose often 27.9 µM), hits mostly inhibitors | shares compounds with PMP22 txn | 95 tested, under 10 active | S16 Schwann cells Pmp22-HiBiT, luminescence, 48 h | AID 1508647
Target sequence (P25094 whole entry, looked up): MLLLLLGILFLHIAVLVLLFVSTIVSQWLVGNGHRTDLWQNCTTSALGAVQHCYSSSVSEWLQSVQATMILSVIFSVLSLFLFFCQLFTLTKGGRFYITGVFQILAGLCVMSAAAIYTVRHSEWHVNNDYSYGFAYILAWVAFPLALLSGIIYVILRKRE
A number is an active result; - = inactive; ? = inconclusive; . = not tested or not shown; [ ] = dose if it differs, or a comment. Unless noted, calls come from the whole dose curve; as a rule, active = well fitted curve in the direction sought with a large enough effect; inconclusive = small, poorly fitted or top-dose-only effect, or another doubt; inactive = no such curve, though single readings can be large; an effect the other way counts as inactive or inconclusive.

SMILES	mTORC1 inh	p53null 32C tox	SKOV3 invasion	PMP22 txn	p53null 39C tox	S16 F2sN tox	NLuc sat counter	NLuc Km ctr	FLuc ctr PMP22	S16 viab conf	PMP22 txn conf	others
CC(C)N(CC[C@H](c1ccccc1)c1cc(CO)ccc1O)C(C)C	.	.	-	.	.	.	.	.	.	.	.
Cn1c(CNc2ccc(C(=N)N)cc2)nc2cc(C(=O)N(CCC(=O)O)c3ccccn3)ccc21	.	.	-	.	.	.	.	.	.	.	.
CNC(=O)c1cc2c(n(-c3ccc(C)cc3)c1=O)CC(C)(C)CC2=O	-	-	-	-	-	-	.	.	.	.	.
COc1ccc(CN2CCN(Cc3cc(=O)oc4cc(C)ccc34)CC2)c(OC)c1OC	?	-	-	17µM	?	?	-	-	-	-	-
COCCCNC(=O)c1ccc(Cn2c(=O)c3ccccc3n(Cc3ccc(Cl)cc3)c2=O)cc1	-	-	-	11.3µM	-	?	?	?	-	-	-
O=C(Nc1cccc(Cl)c1)c1cnc[nH]1	-	-[9.22 µM]	-	-	-	-	.	.	.	.	.
CCCN1CCN(CCCNC(=O)c2cc3c(Cl)nc4ccccc4c3s2)CC1	-	-	-	13µM	-	-	-	-	-	?	-
COc1ccc(N2CCN(C(=O)C3CCCN(S(=O)(=O)c4ccc5c(c4)oc(=O)n5C)C3)CC2)cc1 (stereo not given)	-	-	-	?	-	-	.	.	.	.	.
O=S(=O)(c1ccc(Cl)cc1)c1nnn2c1nc(N1CCCCC1)c1sccc12	-	-	-	?	-	-	?	-	-	-	?
CC(C)=CCCC(C)=CCCC(C)=CCCC(C)=CCCC(C)=CCCC(C)=CCCC(C)=CCCC(C)=CCCC(C)=CCO	.	.	-	.	.	.	.	.	.	.	.
NC(=O)c1ccc(I)c([N+](=O)[O-])c1	.	.	-	.	.	.	.	.	.	.	.
CCc1ccccc1NC(=O)c1ccc2nc(C(C)C)oc2c1	-	-	?	16.8µM	-	?	?	?	-	-	-
CON=C(C(=O)N[C@@H]1C(=O)N2C(C(=O)O)=C(CSC(=O)c3ccco3)CS[C@H]12)c1csc(N)n1	.	.	-	.	.	.	.	.	.	.	.
COc1cccc(NC(=O)CSc2nnc3[nH]c(=O)cc(-c4ccccc4)n23)c1	-	?	-	-	?	-	.	.	.	.	.
N#Cc1c(C(F)(F)F)cc(-c2cccs2)nc1SCC(=O)Nc1cccc(Cl)c1	-	-	-	-	-	-	.	.	.	.	.
COc1ccc(-c2onc(C)c2C)cc1S(=O)(=O)Nc1cc(Cl)ccc1C	-	-	-	?	-	-	?	?	-	-	?
O=C(Nc1ccccc1C(F)(F)F)N1CCN(c2ccc3nnc(-c4ccc(F)cc4)n3n2)CC1	-	-	-	16µM	-	-	-	-	-	-	?
CC(C)c1cc(-c2n[nH]c(=O)n2-c2ccc3c(ccn3C)c2)c(O)cc1O	.	.	-	.	.	.	.	.	.	.	.
Cc1cc(Nc2cccc(Cl)c2)nc2ccc(NC(=O)Cc3cccc(C(F)(F)F)c3)cc12	-	-	?	?	?	-	.	.	.	.	.
CCOc1ccc(NC(=O)Cn2c(=O)cc(C)c3c(C)nn(C)c32)cc1	?	-	-	-	-	?	.	.	.	.	.
COc1ccc(OC)c(CCNc2ncnc3onc(C)c23)c1	?	-	-	11.3µM	-	-	-	-	?	-	-
C[C@@H]1C(=O)O[C@H]2CC34[C@H]5C[C@@H](C(C)(C)C)C36[C@H](OC(=O)[C@@H]6O)O[C@@]4(C(=O)O5)[C@]21O (stereo not given in full)	.	.	-	.	.	.	.	.	.	.	.
CCC(=O)C1=C(c2cccc([N+](=O)[O-])c2)N(C(=O)CC)n2c(nnc2-c2ccccc2)S1	-	-	-	3µM	-	-	?	?	-	-	11µM	PMP22 HiBiT cnf=-
Cc1cccc(/C=C(\C#N)c2nc3ccccc3c(=O)[nH]2)c1	-	-	-	11µM	-	-	?	?	-	?	-
CCn1c(=O)cc(OCC(=O)N2CCN(c3ccccc3OC)CC2)c2ccccc21	-	-	-	17µM	-	-	-	-	-	-	-
SMILES	mTORC1 inh	p53null 32C tox	SKOV3 invasion	PMP22 txn	p53null 39C tox	S16 F2sN tox	NLuc sat counter	NLuc Km ctr	FLuc ctr PMP22	S16 viab conf	PMP22 txn conf	others
O=C(CCS(=O)(=O)c1nc(-c2cccs2)cc(C(F)(F)F)n1)Nc1ccc(Br)cc1	?	-	3.2µM	6.4µM	-	?	-	?	-	?	11µM	PMP22 HiBiT cnf=-
COc1ccc(NC(=O)c2nc(S(=O)(=O)Cc3ccc(C)cc3)ncc2Cl)cc1	3.69µM	-	?	11.3µM	?	?	-	-	-	?	5.77µM	PMP22 HiBiT cnf=-
O=C(Cn1ncc2c([nH]c3ccccc32)c1=O)Nc1cccc(C(F)(F)F)c1	-	-	-	20µM	-	-	-	-	-	-	-
CCN(Cc1ccccc1)C(=O)c1nn(-c2ccc(OC)cc2)c(=O)c2c1c1ccccc1n2C	-	-	-	19µM	-	?	-	-	-	-	-
COc1ccc(Cn2c(SCC(=O)N(C)Cc3ccccc3)nc3ccccc32)cc1	-	-	-	20µM	-	-	?	?	?	-	-
COc1ccc(-c2onc(C)c2C)cc1S(=O)(=O)NCc1ccc(C)o1	-	-	-	8.9µM	-	-	-	-	-	-	?
CC(C)COc1ccccc1C1CC(=O)Nc2cc3c(cc21)OCO3 (stereo not given)	?	-	-	8.43µM	?	-	?	?	-	-	?
Cc1ccc(S(=O)(=O)Nc2ccc(-c3cn4ccc(C)cc4n3)cc2)cc1	.	.	.	.	-	.	.	.	.	.	.
COc1ccccc1NC(=O)c1oc2ccccc2c1NC(=O)c1c(F)cccc1F	-	-	-	-	-	-	.	.	.	.	.
